This is part of a sample that, as a whole, favours compounds with a hit. Of some 79,000 tested, about 15% had one in any assay. Unmarked numbers belong to inactive results. The source made the active and inactive calls. Cut-off read from the data, not from the text of the source: active = growth inhibition above about 70%; inactive = the rest.
Assays:
[1] = NCI Yeast Anticancer Drug Screen. Data for the rad50 strain (AID 155);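 note: 0% = growth of vehicle-only cultures of the same strain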; details: S. cerevisiae rad50 strain growth inhibition; at 50.0 µM; hits give high values
Summary of the method: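 Readout: growth inhibition relative to vehicle-treated cultures. Compound exposure was carried out in a genetically defined yeast strain deficient in DNA damage repair.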

[2] = NCI Yeast Anticancer Drug Screen. Data for the mec2-1 strain (AID 157); details: S. cerevisiae mec2-1 strain, at 50.0 µM, hits give high values
Summary of the method: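 Readout is yeast growth inhibition, normalised to vehicle-treated controls, in the mec2-1 strain exposed to compound.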

[3] = NCI Yeast Anticancer Drug Screen. Data for the sgs1 mgt1 strain (AID 161);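 note: 0% = growth of cultures given vehicle only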; details: S. cerevisiae sgs1 mgt1 strain, at 50.0 µM, hits give high values
Summary of the method: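 This yeast growth screen uses a strain with defined DNA-repair lesions; compound-treated growth is compared with vehicle-treated growth.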

[4] = NCI Yeast Anticancer Drug Screen. Data for the bub3 strain (AID 167); details: S. cerevisiae bub3 mutant strain, at 50.0 µM, hits give high values
Summary of the method: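 Readout: yeast growth inhibition, expressed relative to vehicle-only wells. The test organism is a mutant strain from a panel with lesions in DNA repair or checkpoint genes.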

[5] = NCI Yeast Anticancer Drug Screen. Data for the mlh1 rad18 strain (AID 175); details: S. cerevisiae mlh1 rad18 strain growth inhibition; at 50.0 µM; hits give high values
Summary of the method: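 Test agents were incubated with a yeast strain of defined genotype (DNA damage repair defect). Inhibition of growth was derived by comparison with vehicle-exposed cultures.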

[6] = NCI Yeast Anticancer Drug Screen. Data for the cln2 rad14 strain (AID 165);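 note: 0% = growth equal to vehicle treated cultures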; details: S. cerevisiae cln2 rad14 strain, at 50.0 µM, hits give high values
Summary of the method: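 Relative to vehicle controls, growth inhibition of compound-treated cln2 rad14 yeast was recorded.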

SMILES: Clc1ccc(-c2nnc(-c3cccc4ccccc34)o2)cc1
- growth inhibition [1]: -22.9%
- growth inhibition [2]: -56.9%
- growth inhibition [3]: -29.4%
- growth inhibition [4]: -19.6%
- growth inhibition [5]: -24.6%

SMILES: COc1cccc(Sc2ccc([N+](=O)[O-])c3no[n+]([O-])c23)c1
- growth inhibition [1]: 81.5% (active)
- growth inhibition [2]: 91.7% (active)
- growth inhibition [3]: 90.2% (active)
- growth inhibition [4]: 88.4% (active)
- growth inhibition [5]: 83.5% (active)

SMILES: CC1(O)OC(COc2ccc(Cl)cc2)COC1O (stereo unspecified)
- growth inhibition [1]: 0.55%
- growth inhibition [2]: -8.65%
- growth inhibition [3]: 4.7%
- growth inhibition [4]: -9.7%
- growth inhibition [5]: 18.9%

SMILES: CCOC(=O)CSc1c([N+](=O)[O-])ncn1C
- growth inhibition [1]: 4.9%
- growth inhibition [2]: 0.5%
- growth inhibition [3]: 8.75%
- growth inhibition [6]: 17.3%
- growth inhibition [5]: -10.4%

SMILES: O=C(O)CCCc1ccccc1
- growth inhibition [1]: 5.1%
- growth inhibition [2]: -6.2%
- growth inhibition [3]: 2.05%
- growth inhibition [4]: 6%
- growth inhibition [5]: 11.3%

SMILES: c1ccc(/C(=N\N=C(/c2ccccc2)c2cccs2)c2cccs2)cc1
- growth inhibition [1]: 18.3%
- growth inhibition [2]: -23.1%
- growth inhibition [3]: 25.7%
- growth inhibition [6]: -2.8%
- growth inhibition [5]: 10.6%

SMILES: Cc1cc(OCCO)cc(C)c1Cl
- growth inhibition [1]: -20.9%
- growth inhibition [2]: -65.8%
- growth inhibition [3]: -16.4%
- growth inhibition [4]: -10.5%
- growth inhibition [5]: -12.3%

SMILES: NC(=S)N/N=C/c1ccc(N)cc1
- growth inhibition [1]: 7.2%
- growth inhibition [2]: -2.35%
- growth inhibition [3]: 0.9%
- growth inhibition [4]: 2.35%

SMILES: CC(O)COc1ccc(-c2ccccc2)cc1 (stereo unspecified)
- growth inhibition [1]: 5.5%
- growth inhibition [2]: -2.9%
- growth inhibition [3]: 33%
- growth inhibition [4]: 28.1%
- growth inhibition [5]: 19.9%

SMILES: Cc1ncc(C#N)c(N)n1
- growth inhibition [1]: -24.9%
- growth inhibition [2]: -18%
- growth inhibition [3]: 12.9%
- growth inhibition [4]: -3.05%
- growth inhibition [5]: -5.4%

SMILES: CCOC(=O)CNN
- growth inhibition [1]: -7.2%
- growth inhibition [2]: 9.3%
- growth inhibition [3]: -12.2%
- growth inhibition [6]: 9.75%
- growth inhibition [5]: -30.1%

SMILES: COc1ccc(C2(O)CCCCC2)cc1
- growth inhibition [1]: 17.7%
- growth inhibition [2]: -13.2%
- growth inhibition [3]: 2.85%
- growth inhibition [4]: 7.35%
- growth inhibition [5]: 28.2%

SMILES: C/C(=N\O)C1(O)CCCCC1
- growth inhibition [1]: 28.9%
- growth inhibition [2]: 3.55%
- growth inhibition [3]: 8%
- growth inhibition [6]: 13.7%
- growth inhibition [5]: 15.8%

SMILES: O=C(NN=C1CCCCC1)C(=O)NN=C1CCCCC1
- growth inhibition [1]: 34.1%
- growth inhibition [2]: 13.6%
- growth inhibition [3]: 13.5%
- growth inhibition [6]: -20.7%
- growth inhibition [5]: 28.6%

SMILES: S=c1[nH]ccn1-c1ccccc1Cl
- growth inhibition [1]: -17.8%
- growth inhibition [2]: -17.2%
- growth inhibition [3]: -17.6%
- growth inhibition [4]: -10.4%
- growth inhibition [5]: -2.1%

SMILES: CC1(C(N)=O)CCC(C(=O)O)C1(C)C (stereo unspecified)
- growth inhibition [1]: 10.3%
- growth inhibition [2]: -3.45%
- growth inhibition [3]: 14.4%
- growth inhibition [4]: -3.45%
- growth inhibition [5]: 8.15%

SMILES: CSc1[nH]c(=O)ncc1F
- growth inhibition [1]: 4.15%
- growth inhibition [2]: 4.1%
- growth inhibition [3]: 3.2%
- growth inhibition [4]: -2.3%
- growth inhibition [5]: -7.45%

SMILES: N#Cc1ccc(NC(=O)Nc2cccc(C#N)c2)cc1
- growth inhibition [1]: -3.5%
- growth inhibition [2]: -12.3%
- growth inhibition [3]: -9.75%
- growth inhibition [4]: -0.3%
- growth inhibition [5]: -15.6%

SMILES: CCOC(=O)c1[nH]c(C)c(C(C)=O)c1C
- growth inhibition [1]: -0.45%
- growth inhibition [2]: -22.5%
- growth inhibition [3]: 9%
- growth inhibition [4]: -27%
- growth inhibition [5]: -8.15%

SMILES: NC(=S)NN=C1CCCC1
- growth inhibition [1]: 2.2%
- growth inhibition [2]: -5.8%
- growth inhibition [6]: -19.6%
- growth inhibition [5]: 7.75%

SMILES: O=C(Cc1ccccc1)Cc1ccccc1
- growth inhibition [1]: -1.55%
- growth inhibition [2]: -5%
- growth inhibition [6]: -3.3%
- growth inhibition [4]: -8.65%
- growth inhibition [5]: 13.6%

SMILES: CCOC(=O)C1=C(C)NC(=O)NC1c1cccs1 (stereo unspecified)
- growth inhibition [1]: -11.2%
- growth inhibition [2]: -26.9%
- growth inhibition [6]: 5.5%
- growth inhibition [4]: -14.2%
- growth inhibition [5]: -20.1%

SMILES: Cc1ccc(C)n1-c1ccsc1C(=O)NNC(=O)C(Cl)Cl
- growth inhibition [1]: 5.9%
- growth inhibition [2]: 13.9%
- growth inhibition [4]: 21.7%
- growth inhibition [5]: 20.7%

SMILES: C1CNC(C2=NCCN2)=N1
- growth inhibition [1]: -4.85%
- growth inhibition [2]: -8.2%
- growth inhibition [6]: -26.1%
- growth inhibition [4]: -31.8%
- growth inhibition [5]: -7.25%

SMILES: O=c1cc2oc3cc(O)c(O)cc3c(-c3ccccc3O)c-2cc1O
- growth inhibition [1]: 26.1%
- growth inhibition [2]: 2.25%
- growth inhibition [6]: 32.3%
- growth inhibition [4]: 41%
- growth inhibition [5]: 26.4%

SMILES: COC(=O)c1cccc(Br)c1
- growth inhibition [1]: -4.4%
- growth inhibition [2]: 1.5%
- growth inhibition [4]: 0.15%
- growth inhibition [5]: 13.4%

SMILES: O=S(=O)(O)c1cc(O)c2c(N=Cc3ccccc3O)c(S(=O)(=O)O)ccc2c1
- growth inhibition [1]: 5.15%
- growth inhibition [2]: -9.6%
- growth inhibition [6]: -2.45%
- growth inhibition [4]: 17%
- growth inhibition [5]: 8.3%

SMILES: C#CC(C(C)C)N(CCO)CCCC (stereo unspecified)
- growth inhibition [1]: 11.2%
- growth inhibition [2]: 4.55%
- growth inhibition [6]: 7.35%
- growth inhibition [4]: 26.7%
- growth inhibition [5]: 16%

SMILES: OCC1OC(OC2C(O)C(CO)OC2(CO)OC2OC(CO)C(O)C(O)C2O)C(O)C(O)C1O (stereo unspecified)
- growth inhibition [1]: -18.1%
- growth inhibition [2]: -7.95%
- growth inhibition [6]: -3.15%
- growth inhibition [4]: -14.2%
- growth inhibition [5]: -14.7%

SMILES: CC(=O)/C(Cc1ccccc1)=N/O
- growth inhibition [1]: 10.7%
- growth inhibition [2]: 4.55%
- growth inhibition [6]: -4%
- growth inhibition [4]: -2.1%
- growth inhibition [5]: 2.15%

SMILES: Cc1ccccc1N=C(c1ccccc1)C1C(=O)c2ccccc2C1=O
- growth inhibition [1]: -20.6%
- growth inhibition [2]: 19.4%
- growth inhibition [6]: 29%
- growth inhibition [4]: 49.2%
- growth inhibition [5]: 12.6%

SMILES: CCC(C)(O)c1ccc(C)cc1 (stereo unspecified)
- growth inhibition [1]: 26.5%
- growth inhibition [2]: 33%
- growth inhibition [6]: -21.1%
- growth inhibition [4]: 19.6%
- growth inhibition [5]: 6.4%
